What all share (assay): NCI-60 one-dose screen, 48 h (100 = growth as untreated, 0 = no growth, -100 = all killed)
The test system of assay [1] is SR leukemia. Conditions: 10 µM unless noted.
In assay [2] the test system is RPMI-8226 leukemia. Conditions: 10 µM unless noted.
Assay [3] relates to OVCAR-8 ovarian. The conditions noted are these: 10 µM unless noted.
For assay [4], the system named is OVCAR-5 ovarian. Conditions: 10 µM unless noted.
Assay [5] deals with OVCAR-4 ovarian. The conditions noted are these: 10 µM.
Assay [6] relates to SK-OV-3 ovarian. Conditions: 10 µM unless noted.
Assay [7] deals with OVCAR-3 ovarian. Conditions: 10 µM unless noted.
In assay [8] the test system is NCI/ADR-RES ovarian. The conditions noted are these: 10 µM unless noted.
In assay [9] the test system is T-47D breast. The conditions noted are these: 10 µM unless noted.
Assay [10] concerns BT-549 breast. The conditions noted are these: 10 µM unless noted.
In assay [11] the test system is MDA-MB-435 melanoma. The conditions noted are these: 10 µM unless noted.
Assay [12] relates to SW-620 colon. Conditions: 10 µM unless noted.
The subject of assay [13] is MCF7 breast. The conditions noted are these: 10 µM unless noted.
Assay [14] concerns HCT-116 colon. The conditions noted are these: 10 µM unless noted.
Assay [15] relates to HCC-2998 colon. Conditions: 10 µM unless noted.
The test system of assay [16] is KM12 colon. Conditions: 10 µM unless noted.
In assay [17] the test system is HS 578T breast. Conditions: 10 µM unless noted.

Each structure is given as a SMILES string. The panel holds about 83,000 compounds, 20% with a hit somewhere; the sample as a whole holds those more often.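 Method: cells in 96-well plates; compound added at one concentration; 48 h incubation; percent growth measured; values under 10 scored active.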 Values without a mark were called inactive. Activity calls are given as the source filed them.

In the case of `CCCCOC(=O)c1c(C)[nH]c(/C=C2\N=C(c3ccc[nH]3)C=C2OC)c1C`, the growth was 14.5% in assay [1]; -32.1% (active) in assay [2]; 7.7% (active) in [3]; 11% in assay [4]; 3.84% (active) in [5]; 34.7% in assay [6]. For the same compound, the growth in assay [7] was -37.6% (active); in [8], 8.85% (active); in [9] it was -46.1% (active); in [10], 14.9%; in assay [11], -51.1% (active); in [12], 11.6%. The growth was -44.2% (active) in [13], -76.1% (active) in [14], -28.1% (active) in assay [15] and -5.76% (active) in assay [16].
For `COc1cc(-c2nc(SCCC(C)C)nc(Nc3ccc(S(N)(=O)=O)cc3)c2C#N)cc(OC)c1OC`, the growth in assay [1] is -18.5% (active); in [2] it was -0.242% (active); in assay [3], 29.9%; in assay [4], 53.9%; in assay [5], 19.8%; in [6] it was 76.5%. The growth in assay [7] is 32.5%; in assay [17], 40.5%; in assay [8], 37.6%; in assay [10], 27.6%; in assay [11], 22.2%; in assay [12], 36.3%. Besides, the growth in assay [13] is 16.9%; in assay [14], 3.77% (active); in [15], 35.2%; in assay [16] it was 19.9%.
Regarding `CCOC(=O)c1sc2nc(-c3cc(OC)c(OC)c(OC)c3)nc(N3CCOCC3)c2c1C`, the growth in assay [1] was 41.8%; in [2] it was 9.94% (active); in [3], 44.1%; in assay [4], 74%; in [5] it was 19.7%; in [6] it was 56.1%. Moreover, the growth in assay [7] was 15.5%; in assay [8], 53.9%; in assay [9], -6.97% (active); in [10], 41.2%; in [11] it was 35.7%; in assay [13], 27.1%. Also, the growth in assay [14] was 25.6%; in assay [15], 51.5%; in [16], 31.4%.
In the case of `CCCCCCCCN(CCCCCCCC)CC(O)c1ccc(Cl)c(C)c1Cl` (centres undefined), the growth in [1] is 52.6%; in assay [2], 72.8%; in assay [3], 93.6%; in assay [4], 84.1%; in assay [5], 93.5%; in [6], 77.5%. For the same compound, the growth was 88.9% in [7]; 89.6% in assay [8]; 75.9% in assay [9]; 117% in assay [10]; 91.4% in assay [11]; 44.5% in assay [12]. In addition, the figures for the growth in assay [13], in [14] and in assay [15] were 90.4%, 63.5% and 85.3%, respectively.
In the case of `Cc1ccc(S(=O)(=O)N/N=C2\CC3CCC2(C)C3(C)C)cc1` (centres undefined), the growth in assay [1] is 105%; in assay [2], 97.4%; in assay [3] it was 88.8%; in assay [4], 83.4%; in [5], 104%; in assay [6], 114%. In addition, the growth in [7] is 103%; in [17], 120%; in assay [8], 213%; in [9], 105%; in assay [11], 103%; in assay [12], 99.3%. Besides, the growth in [13] was 90.3%; in assay [14] it was 104%; in assay [15], 748%; in assay [16], 95.4%.
Turning to `CCCCOC(=O)c1cccc([N+](=O)[O-])c1`, the growth was 132% in [1]; 90.2% in assay [2]; 100% in [3]; 97.9% in assay [4]; 113% in assay [5]; 109% in assay [6]. Also, the growth in assay [7] is 114%; in assay [17], 114%; in assay [9] it was 110%; in assay [10], 104%; in assay [11] it was 103%; in [13] it was 115%. For the same compound, the growth was 113% in assay [14], 98.5% in [15] and 108% in assay [16].
Turning to `CC1(C)C(=NO)C(C)(C)C1=NO`, the growth in assay [1] is 103%; in [2], 76.2%; in assay [3], 113%; in [4], 103%; in [5], 115%; in assay [6], 125%. The growth in assay [7] was 117%; in assay [8], 106%; in assay [9], 121%; in assay [10] it was 116%; in assay [11] it was 92.2%; in assay [12], 100%. The growth in assay [13] was 106%; in assay [14], 103%; in assay [15], 98%; in [16], 118%.
`CCOC(=O)CCC[P+](c1ccccc1)(c1ccccc1)c1ccccc1`: the growth in assay [1] is 59.5%; in [2], 41.9%; in [3], 82.2%; in [4], 95.1%; in assay [5] it was 81.7%; in [6], 98.9%. For the same compound, the growth in assay [7] is 45.9%; in assay [17], 92.9%; in [8], 105%; in assay [9] it was 27.5%; in assay [11], 60.4%; in [12], 84.7%. Moreover, the values for the growth in assay [13] and in assay [15] were 59.7% and 56.3%, respectively.
For the compound `CCCCCCCCCCCCCC[n+]1cccc(C(N)=O)c1`, the growth in [1] is -25.9% (active); in assay [2] it was -51.2% (active); in [3], 18%; in assay [4], 44.2%; in [5], 14.5%; in assay [6], 23.3%. Besides, the growth in assay [7] is -32.4% (active); in assay [8] it was 105%; in assay [9], 49.8%; in [10], -49.9% (active); in assay [11], -36.5% (active); in assay [12], 0.686% (active). For the same compound, the figures for the growth in assay [13], in assay [14] and in assay [15] were 39.4%, 20.8% and -51.8% (active), respectively.
On to `O=c1[nH]c(CN2CCN(c3cccc(Cl)c3)CC2)nc2cc(Cl)ccc12`, for which the growth is 89.7% in assay [1]; 34.7% in [2]; 46.2% in [3]; 85.3% in assay [4]; 104% in [5]; 82.1% in assay [6]. Moreover, the growth in assay [7] is 100%; in [17] it was 99%; in assay [8] it was 86.4%; in assay [9] it was 75.9%; in assay [11] it was 103%; in [12] it was 99.2%. The growth in assay [13] was 86.2%; in assay [14], 92.4%; in assay [15], 96.2%; in assay [16], 99%.
